The full ranking holds about 68,000 sequences; the median of “fluorescence intensity (a.u.)” is about 9,100, and the highest 2% start at about 16,000. What follows is part of a selection rich in the highest values, with near analogues and random picks from the rest.
target: OsWRKY34 (Oryza sativa, UniProt Q0JBA9 1-250); assay: protein-binding microarray (RPBM); PBS, 2% BSA, 51.3 ng/ul salmon testes DNA, 50 uM zinc acetate, 200 nM TF, 25 C, 1 h; high values mean tight binding; details: protein: recombinant; tags: N-terminal polyhistidine and DsRed monomer fusion (pET32a); label: CyDye5-dUTP incorporated in the synthesized complementary strand; 3' TTTTT single-stranded linker to array surface; dsDNA, one strand shown
How it was run: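 Using Ni–NTA, transcription factors fused N-terminally to polyhistidine and DsRed were purified after expression in E. coli BL21-CodonPlus. These were incubated at 200 nM with a blocked, double-stranded custom Agilent array for 1 h at 25 °C in a buffer containing 50 µM zinc acetate, and the array was washed. The binding signal is per-feature fluorescence intensity (arbitrary units) on an Axon 4000B scanner.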

OsWRKY34, sequence (Q0JBA9 entry or part of it): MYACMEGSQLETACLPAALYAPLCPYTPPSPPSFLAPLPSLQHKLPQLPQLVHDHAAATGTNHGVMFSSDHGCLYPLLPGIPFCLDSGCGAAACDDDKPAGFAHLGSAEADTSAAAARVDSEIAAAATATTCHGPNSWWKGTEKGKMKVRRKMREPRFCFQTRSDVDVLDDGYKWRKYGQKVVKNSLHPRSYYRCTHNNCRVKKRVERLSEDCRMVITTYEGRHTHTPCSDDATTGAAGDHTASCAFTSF

Sequence	binding signal
ATTCTATACTTTTGTTTCCCTATCATTTGACGCTTTACACCGGAGTCACCTAGTGCAG	10000 fluorescence intensity (a.u.)
AACCCACCTATCTTGTTTTCCACGTGTACGCTTTTCAAACCGGAGTCACCTAGTGCAG	19200 fluorescence intensity (a.u.)
TGTAGTCCCGCGTCGCACGGCATCCGGCCGGCCTCTCCTACGGAGTCACCTAGTGCAG	8760 fluorescence intensity (a.u.)
GATATACACACTTAGCTCTCCTACTGTGAGAATTCTCTTCCGGAGTCACCTAGTGCAG	9480 fluorescence intensity (a.u.)
GTCTTTTGATGCGACGCGATGTGACTCGCCCGACCCAACTCGGAGTCACCTAGTGCAG	8940 fluorescence intensity (a.u.)
GTATTTAATTAGCTCCTCGTCTTGTTCTGCTAAGCTACTACGGAGTCACCTAGTGCAG	9460 fluorescence intensity (a.u.)
ATATATATATATATATATATATATATATATAATCTCTCCTCGGAGTCACCTAGTGCAG	9910 fluorescence intensity (a.u.)
TCCTGTCCAGTCTCCACTCGCAAACCCTTCTCGCCGCCATCGGAGTCACCTAGTGCAG	10400 fluorescence intensity (a.u.)
CTAACATTCCCTATGCGGAAACACACACATTCATGCACACCGGAGTCACCTAGTGCAG	8860 fluorescence intensity (a.u.)
AGGAGGCGGGGCGGGGCGGCGGCGGCGGCGGCGGCGCCCGCGGAGTCACCTAGTGCAG	11500 fluorescence intensity (a.u.)
TTTCTTTTTTTTGCCTACCTTTACTTTACACCAAAAACTGCGGAGTCACCTAGTGCAG	8630 fluorescence intensity (a.u.)
TGTTTTGGCTTTGGTCCCTTGCTTTTCTTTGGAGGTTGGACGGAGTCACCTAGTGCAG	10400 fluorescence intensity (a.u.)
GGTACTCTCTTCGTTTTTAGTATACGACGCCGTTGACTTTCGGAGTCACCTAGTGCAG	16000 fluorescence intensity (a.u.)
GAGGGAGGGAGGGAGGGAGACCGCGAGTGTGAGTGACTGCCGGAGTCACCTAGTGCAG	10200 fluorescence intensity (a.u.)
AGTGGTGCATTCTGTTTTTTTATATATTATTATTTGTTTACGGAGTCACCTAGTGCAG	9050 fluorescence intensity (a.u.)
GTGTATGATGCCGTTGACTTTTTATCCAACGTTTGACCATCGGAGTCACCTAGTGCAG	38800 fluorescence intensity (a.u.)
ACAGAACGAACCACCTATACGTACGTTTTCTCTCTTTTGACGGAGTCACCTAGTGCAG	8040 fluorescence intensity (a.u.)
AATAAAGTTGGGTGGTTGGGGCGCGCGATAGGAGTAAATCCGGAGTCACCTAGTGCAG	17400 fluorescence intensity (a.u.)
ATTTCAGGCCCACTAGTCCGCTCTTCCTCTTCTTTTTTTTCGGAGTCACCTAGTGCAG	9840 fluorescence intensity (a.u.)
CTGTTACTTCACAGTTATTTTTGTTGGGTGGGGACGTGGGCGGAGTCACCTAGTGCAG	12600 fluorescence intensity (a.u.)
TGCTCGGACCATTCCCCGCCCACCATCGCTGCACACTTTTCGGAGTCACCTAGTGCAG	17200 fluorescence intensity (a.u.)
GCCCACCATTTCCCCAAACATTTCCACACATTCCTACAATCGGAGTCACCTAGTGCAG	13600 fluorescence intensity (a.u.)

Sequence	binding signal
AATACCAAGTTTATTTCTCACCTGCATTTTAGATTCTCATCGGAGTCACCTAGTGCAG	9050 fluorescence intensity (a.u.)
GCCACAGCTCTTGATTTCTCGCTGGATCCTGGTTTTCACCCGGAGTCACCTAGTGCAG	8430 fluorescence intensity (a.u.)
GGGTTGGTTCCTGCCTCTCGAGTCTCAGCAAGTGTGTCACCGGAGTCACCTAGTGCAG	11500 fluorescence intensity (a.u.)
CGGGTGGGGATGGGCTGGATCTGGATTGATTGGGAGTGTTCGGAGTCACCTAGTGCAG	15200 fluorescence intensity (a.u.)
GAGGTAGGGAGAGGTTTCGTTAGGGTTTCGGGCGGGGATGCGGAGTCACCTAGTGCAG	19900 fluorescence intensity (a.u.)
GCGTGGTTGATTTTTAGTCTTGTCGACTTCGACTTTAAGCCGGAGTCACCTAGTGCAG	9120 fluorescence intensity (a.u.)
ATCCAATGGTATAATTTTTTTAGGGAAGGGTTTTTTTTTCCGGAGTCACCTAGTGCAG	12600 fluorescence intensity (a.u.)
AATCTATCCCAGCCTAAATCTCACTGTTTCATGCACAACTCGGAGTCACCTAGTGCAG	8350 fluorescence intensity (a.u.)
AATGTTAACGGTGCATGTGGTTGGTTGATTTGATTAGTGACGGAGTCACCTAGTGCAG	15300 fluorescence intensity (a.u.)
CTTCTCCTGCTTGTTTCCTTGTCTTGTGGTGCATCACATCCGGAGTCACCTAGTGCAG	8810 fluorescence intensity (a.u.)
ATCTCTGATCCGTCCAGTTGACCCAAAGCTAGAGTCTTTCCGGAGTCACCTAGTGCAG	10700 fluorescence intensity (a.u.)
TTTTCCGTGTTTTCCGTTTCTGTTTGTTTGGCTTTTTTTTCGGAGTCACCTAGTGCAG	18600 fluorescence intensity (a.u.)
GTCCGCATCTCATCCTTCCGCAAGTCCGTATCTCATCCCTCGGAGTCACCTAGTGCAG	10400 fluorescence intensity (a.u.)
GCGCAAACGCTCGAATTTTTGGTTTTGATCCATATGCATACGGAGTCACCTAGTGCAG	8580 fluorescence intensity (a.u.)
CTAGTCCTTCGTTTGAGTCCTTATATAACATTGATAGTACCGGAGTCACCTAGTGCAG	8500 fluorescence intensity (a.u.)
GCTTTGAACACTCATCTCCTCACCGTGTTTGTTAGAGCTCCGGAGTCACCTAGTGCAG	11200 fluorescence intensity (a.u.)
ATTTCACATGGCAAGATCCACGATGACTGAATTATCACACCGGAGTCACCTAGTGCAG	8200 fluorescence intensity (a.u.)
TGTGCCCGCTGCGCCAAGGGCTACGCCGTCCAGTCCGACTCGGAGTCACCTAGTGCAG	48500 fluorescence intensity (a.u.)
TATTTGACGTCGTTGACTTTTTAAAACATGTTTGACCATTCGGAGTCACCTAGTGCAG	30200 fluorescence intensity (a.u.)
TAAGGGATGGGATGGTTGGCTTGGATCGAGTATATTTCTTCGGAGTCACCTAGTGCAG	18900 fluorescence intensity (a.u.)
CTATTATAGCGTGTCGGACACTGACTCCTCCCATGTTCCTCGGAGTCACCTAGTGCAG	11100 fluorescence intensity (a.u.)
AACTATTTTCATCCCTCGAGGACATATCTCCTCGTTGTTTCGGAGTCACCTAGTGCAG	11100 fluorescence intensity (a.u.)

Sequence	binding signal
GTCACTTCTCCTTTTTTTTTGGCATGCAATAGACTTCCTTCGGAGTCACCTAGTGCAG	8780 fluorescence intensity (a.u.)
CGAGACCGACTGATGCTACAACTTCTGTCCTTGCTCCGGCCGGAGTCACCTAGTGCAG	8620 fluorescence intensity (a.u.)
TTTTTTTAAAATTTGCATGTTTTTTGGTCGTGTAAAATTTCGGAGTCACCTAGTGCAG	8290 fluorescence intensity (a.u.)
AGTAGCATTTGTTGACTTGTTGTATTCTTCTAGCCTTTTTCGGAGTCACCTAGTGCAG	13800 fluorescence intensity (a.u.)
CGCCCCTCCCCTTTGGCGCCGCCGCGCCTGCGTTGACCCTCGGAGTCACCTAGTGCAG	8230 fluorescence intensity (a.u.)
GGTTCTGTTCTATATACTCCGACACCATACTGATTAGTCTCGGAGTCACCTAGTGCAG	10900 fluorescence intensity (a.u.)
AAGCTCCGATCCACAGCGCACCTCGAGCCCTACCTCCGATCGGAGTCACCTAGTGCAG	8940 fluorescence intensity (a.u.)
TCTACACAATTCAAAATCCGGCCCTGTTTATTTTGTACTACGGAGTCACCTAGTGCAG	8420 fluorescence intensity (a.u.)
TCGCGTAGGGGAGGGGTGAAATATATTTTTTATGCCGGGCCGGAGTCACCTAGTGCAG	18000 fluorescence intensity (a.u.)
CCGTCGTCGTCTTCGTCTTCCTCAGTTTATCTCCATTTCTCGGAGTCACCTAGTGCAG	13800 fluorescence intensity (a.u.)
GTGGGTGGAGGAAGCGGATAGGGAGAGGGGTGTGGGGCGGCGGAGTCACCTAGTGCAG	16000 fluorescence intensity (a.u.)
ATTGAGCGATTTTCGGTATTTCACGATGGGTTATATTTTACGGAGTCACCTAGTGCAG	8720 fluorescence intensity (a.u.)
GAAGTGATGAATATATTAAACTGGTTTGGCTATTATTTCCCGGAGTCACCTAGTGCAG	8360 fluorescence intensity (a.u.)
GGCAAACAATGCTCTCAGCCTCGCTTAGCTTTCACTCCACCGGAGTCACCTAGTGCAG	8030 fluorescence intensity (a.u.)
GTCGCTTGTCGTTGTTGCCCTGAACTGTTGGTGCTGGTTCCGGAGTCACCTAGTGCAG	9320 fluorescence intensity (a.u.)
GGAAAAGAACACCGGTCCATTTTGCAACTATTGTGAAGTTCGGAGTCACCTAGTGCAG	8220 fluorescence intensity (a.u.)
CTGCCACGTCACATTTGCCGCCCTCTGGGAGGGCGATTTTCGGAGTCACCTAGTGCAG	8580 fluorescence intensity (a.u.)
TTGACACCATTGACTTTTTTAAACATGTTTGACCGTTCGTCGGAGTCACCTAGTGCAG	15100 fluorescence intensity (a.u.)
CTCTCCGTGCATCTATATAAACTGGCCCTGATCAATCTCACGGAGTCACCTAGTGCAG	9650 fluorescence intensity (a.u.)
CCCATTATTTTTTATACCTTTATTTATCTTCTGTGTTTTTCGGAGTCACCTAGTGCAG	13500 fluorescence intensity (a.u.)
GCCGGATCCAGATCTCCACCGCCTCGCCTCGCCGCGCCGCCGGAGTCACCTAGTGCAG	10400 fluorescence intensity (a.u.)
ACCTCAACAAAAGCTTTGTAGTAGCTCTTAATTGTTGGGTCGGAGTCACCTAGTGCAG	8220 fluorescence intensity (a.u.)

Sequence	binding signal
GAGGAGGAGGAGGAGGAGGAGGAGGATGCGGGTGGTGGTGCGGAGTCACCTAGTGCAG	10500 fluorescence intensity (a.u.)
AGTTTTTTTTTCAGCTTTTTGGTTTCTTTTGCTGTTGTTTCGGAGTCACCTAGTGCAG	10300 fluorescence intensity (a.u.)
TCCTTGGGCTTTTTTTCTTGTTCGGGGTTGAGAGGCAATGCGGAGTCACCTAGTGCAG	18700 fluorescence intensity (a.u.)
GGCGGGCGCGGTGGAGGCGGGGAGGAAGGGGAGCGGAGGTCGGAGTCACCTAGTGCAG	9390 fluorescence intensity (a.u.)
TCGTTTCAAAATACTTGACACCGTTGACTTTTTAGTACGTCGGAGTCACCTAGTGCAG	23300 fluorescence intensity (a.u.)
TGGTGTAGGGTTATGATTGGATGAGTAGTGGAGGTAGGTACGGAGTCACCTAGTGCAG	9780 fluorescence intensity (a.u.)
TTCGAAATGTTTGACGCCGTTGACTTTTTAGCATATGTTTCGGAGTCACCTAGTGCAG	13200 fluorescence intensity (a.u.)
TCTTTCCTGTTTCCGCTTGGTTTTCCGGTGTTTATTTTGTCGGAGTCACCTAGTGCAG	14200 fluorescence intensity (a.u.)
ACCTGTTTCGTTCGTCCACGCCAGCGCCAACCGGACATGACGGAGTCACCTAGTGCAG	9460 fluorescence intensity (a.u.)
ATATGTTGTTTGACTTTTTTCATAGTCAGAAGTCTATTGGCGGAGTCACCTAGTGCAG	19000 fluorescence intensity (a.u.)
GTAAATTATGTATGACGCGGTTGACTTTTTATTAACGTTTCGGAGTCACCTAGTGCAG	16800 fluorescence intensity (a.u.)
GCTGTCGTTGAATTTTTGTTTGTTTTCTTGGCGTGTTGCACGGAGTCACCTAGTGCAG	13300 fluorescence intensity (a.u.)
CCTCTTTATTCCATTAGCTTTTTTCATCTTCTGCTCCATCCGGAGTCACCTAGTGCAG	10500 fluorescence intensity (a.u.)
CTGGTCAGAGTCCCCAACCAAAAGCATTTCTCCTGCCTTCCGGAGTCACCTAGTGCAG	8660 fluorescence intensity (a.u.)
TGCAGGCTTCCACCGCCCGCCTGTCATTGTCGCCCACTGCCGGAGTCACCTAGTGCAG	8760 fluorescence intensity (a.u.)
TGTTGACTTTTGGATACATGTTTGACAATTCGTCTTATTTCGGAGTCACCTAGTGCAG	14700 fluorescence intensity (a.u.)
AGTGCTGGAGGAGGGAGGCGGGGAGGGGAGCCATCAGCCACGGAGTCACCTAGTGCAG	17300 fluorescence intensity (a.u.)
ATAATAATATTTTTCACCTATGCCATACTTCTTTTGTCAACGGAGTCACCTAGTGCAG	8040 fluorescence intensity (a.u.)
GGTGGTGGTGGTGGTGGTGGTGGTGTAGGAGGAGGAGGAGCGGAGTCACCTAGTGCAG	27600 fluorescence intensity (a.u.)
TCCTTGTGCCCACTTCTAGCTAGCTTCCAAGTTCCAACCACGGAGTCACCTAGTGCAG	13700 fluorescence intensity (a.u.)
AGCGCGTCGCTTTCTTTCTTTCTTTCAGTTTTTTTTTTCCCGGAGTCACCTAGTGCAG	10500 fluorescence intensity (a.u.)
GAGATAGATGGGCCTGAAATGCGCCGATGGTCAGGCCTGCCGGAGTCACCTAGTGCAG	8190 fluorescence intensity (a.u.)

— article PMC7819943, “Rice protein-binding microarrays: a tool to detect cis-acting elements near promoter regions in rice”
